Data from the OligoGym collection.

Target: CORIN
Experiment: pooled miR-30 sensor sort-seq; sequence = guide strand
Details: shRNA
Note: reference of the scale not given here.

Row | Sequence | sensor-assay potency score (higher = more potent)
1 | TTGAGTATGTAGCTACAACTGT | -0.57
2 | TTTATTGCTGTCTTTTATCAGT | -0.911
3 | ATGATCTTGATATACATCCAGA | -1.55
4 | TTGAACTTTCATACAATCGTGA | 0.765
5 | TTGATTGTCTGAATTTTCCTCT | 0.641
6 | TTAAACATGTAAATTATCTTGG | 0.389
7 | TTGATATACATCCAGAATGGGG | -1.35
8 | TAAAATTGCAGGTAGTATCTAT | 0.492
9 | ATTTGTAAGAATAACATCGGAC | -0.147

Target: CORO2B
Experiment: as above
Details: shRNA

Row | Sequence | sensor-assay potency score (higher = more potent)
10 | TTGTCGTGCACATTCTTGGTGA | -0.294
11 | TTGTAGAAGCGGAACACCTCGC | -0.204
12 | TTTCTAATAAATCTATTCCGTT | -1.03
13 | TAATGCATCTAGTAGATCCTAG | 0.537
14 | ATCTGTCTTGTGTTCCACCTGG | -0.685
15 | TATTTCAATTCTATCCTTGGGA | 0.222
16 | TAGACATTCCGGAACTTGGAGC | -1.06
17 | TTTTCTAATAAATCTATTCCGT | -0.324
18 | TTGTAGTCGTAGCCAGCGCTGA | -0.89
19 | TTCTTGTCCTTGCACGTGGTGG | -1.22
20 | TAGAAGCGGAACACCTCGCAGG | -0.524
21 | TTCTAATAAATCTATTCCGTTG | -0.9

Target: COX10
Experiment: as above
Details: shRNA

Row | Sequence | sensor-assay potency score (higher = more potent)
22 | TATTGTTAGAAGGACTATGGTT | -0.28
23 | TTTCTGGACAAAGATAGGCTGG | -0.448
24 | TAACCGTATTTGGTAACCGAGA | -1.58
25 | TATTGAGTCTTCAATTACTGAG | -0.782
26 | TGATTTTGGATAGTCGAGCCAA | -0.198
27 | TCTGCGTCCACGTAGAAGCGGA | -0.792
28 | TTTGAGGAAGCTAAAGTGCTGA | 0.14
29 | TTCAGTGGTGTGTAGCAGCAGG | -0.511
30 | TTATCTACCTACAATCCCTTTA | -0.2
31 | TTGTATTCACTGACTGAGCTGA | -0.0577
32 | TCTAGTTCTATCAATTCCTTTT | -0.971
33 | TTGTTTAACTCTCCCACCCCGA | -0.416
34 | TTCTTTGTCCTATTCATGTTTG | -0.705
35 | TTTTAGAAGGAACTGCTTCCAA | -0.134
36 | TGATTGGATGTTATCTACCTAC | -0.498
37 | TTTAGAAGGAACTGCTTCCAAC | -0.611
38 | TACACTTGCAGCTTCATCTCTT | 1.01
39 | TACCACAACATGCTCGCCTGGC | -0.0841
40 | TTCGTTTATAATCTTGTTCTAA | 0.241
